Data taken from the supplement of paper PMC8975748.
Where a name gives a salt, the structure may show the parent alone.

Each compound was assayed on Saccharomyces cerevisiae BY4741 SeMeCo community (assay: z-score of subpopulation abundance vs DMSO median, subpopulation auxotrophic for LU; higher = larger share of this subpopulation than in DMSO controls). Settings: 10 µM; 24 h; SM minimal medium; subpopulation (auxotrophy): LU.
Experimental: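 Fluorescent four-plasmid SeMeCo (self-establishing metabolically cooperating S. cerevisiae BY4741 community; plasmids pH-mRuby2, pL-mWasabi, pU-eCFP, pM-TagRFP657) was grown 24 h in minimal SM medium with each Selleck FDA-approved drug at 10 µM in 384-well plates. Cells were fixed and imaged by high-content confocal microscopy. For each auxotrophic subpopulation (and the prototroph), a z-score gives the deviation from the DMSO vehicle-control population median.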

| Compound | z-score of subpopulation abundance |
| --- | --- |
| Cn1cc(C2=C(c3cn(C4CCN(Cc5ccccn5)CC4)c4ccccc34)C(=O)NC2=O)c2ccccc21 | 0.66 |
| C=CCN1C[C@H](C(=O)N(CCCN(C)C)C(=O)NCC)C[C@@H]2c3cccc4[nH]cc(c34)C[C@H]21 [Cabergoline] | 1.61 |
| Cc1cc(C(C#N)c2ccc(Cl)cc2)c(Cl)cc1NC(=O)c1cc(I)cc(I)c1O (centres undefined) [Closantel] | 0.89 |
| CCN(C)C(=O)Oc1cccc([C@H](C)N(C)C)c1 [Rivastigmine Tartrate] | 0.44 |
| CCN(CC)CCOC(=O)C(O)(c1ccccc1)c1ccccc1 [Benactyzine hydrochloride] | 1.57 |
| CCCCCCCCCCCCCCCC[n+]1ccccc1 [Cetylpyridinium Chloride] | 4.67 |
| C[N+]12CCC(CC1)C(OC(=O)C(O)(c1ccccc1)c1ccccc1)C2 (centres undefined) [Clidinium Bromide] | 0.83 |
| CC(C)N(CCC(C(N)=O)(c1ccccc1)c1ccccn1)C(C)C (centres undefined) [Disopyramide] | -0.22 |
| CCOC(=O)Nc1ccc(NCc2ccc(F)cc2)cc1N [Retigabine] | -1.25 |
| Cc1cc(O)ccc1Cl [Chlorocresol] | -0.74 |
| C[CH2][Hg][S]c1ccccc1C(=O)[O-].[Na+] [Thimerosal] | 11.1 |
| C=CN1CCCC1=O.II [Povidone iodine] | 0.69 |
| CN(C)[C@@H]1C(=O)C(C(N)=O)=C(O)[C@@]2(O)C(=O)C3=C(O)c4c(O)cccc4[C@@](C)(O)[C@H]3C[C@@H]12 [Tetracycline HCl] | -0.24 |
| CN(C)[C@@H]1C(=O)C(C(N)=O)=C(O)[C@@]2(O)C(=O)C3=C(O)c4c(O)cccc4[C@@](C)(O)[C@H]3[C@H](O)[C@@H]12 [Oxytetracycline (Terramycin)] | 0.73 |
| CN(C)[C@@H]1C(=O)C(C(N)=O)=C(O)[C@@]2(O)C(=O)C3=C(O)c4c(O)cccc4[C@@](C)(O)[C@H]3[C@H](O)[C@@H]12 [Oxytetracycline Dihydrate] | -0.6 |
| C[C@@H]1CC[C@H]2[C@@H](C)C(=O)O[C@@H]3O[C@@]4(C)CC[C@@H]1[C@]32OO4 [Artemisinin] | -0.94 |
| CCCN1C[C@H](CSC)C[C@@H]2c3cccc4[nH]cc(c34)C[C@H]21 [Pergolide Mesylate] | -0.8 |

| Compound | z-score of subpopulation abundance |
| --- | --- |
| CC(C)=CCOc1c2occc2cc2ccc(=O)oc12 [Imperatorin] | 0.92 |
| CCOC(=O)Nc1ccc(NCc2ccc(F)cc2)cc1N [Retigabine 2HCl] | -0.86 |
| NC(=O)CN1CCCC1=O [Piracetam] | 1.37 |
| CN1[C@@H]2C[C@@H](OC(=O)[C@H](CO)c3ccccc3)C[C@H]1[C@@H]1O[C@@H]12 [Scopolamine HBr] | 0.22 |
| COc1ccc(C=O)cc1 [p-Anisaldehyde] | -0.64 |
| C=C(C)[C@H]1Cc2c(ccc3c2O[C@@H]2COc4cc(OC)c(OC)cc4[C@@H]2C3=O)O1 [Rotenone (Barbasco)] | 0.18 |
| CN[C@@H]1[C@@H](O)[C@@H](O[C@@H]2[C@@H](O)[C@H](O[C@H]3O[C@H](CN)CC[C@H]3N)[C@@H](N)C[C@H]2N)OC[C@]1(C)O.CN[C@@H]1[C@@H](O)[C@@H](O[C@@H]2[C@@H](O)[C@H](O[C@H]3O[C@H]([C@@H](C)N)CC[C@H]3N)[C@@H](N)C[C@H]2N)OC[C@]1(C)O.CN[C@@H]1[C@@H](O)[C@@H](O[C@@H]2[C@@H](O)[C@H](O[C@H]3O[C@H]([C@@H](C)NC)CC[C@H]3N)[C@@H](N)C[C@H]2N)OC[C@]1(C)O [Gentamicin Sulfate] | -0.15 |
| COc1ccc2c3c([nH]c2c1)C(C)=NCC3 [Harmaline] | -7.5 |
| CC[C@@H](C(N)=O)N1CCCC1=O [Levetiracetam] | -0.25 |
| CN(C)C(=O)Oc1cccc([N+](C)(C)C)c1 [Neostigmine Bromide] | 0.79 |
| CN1[C@@H]2CC[C@H]1C[C@@H](OC(=O)C(CO)c1ccccc1)C2 (some centres undefined) [Atropine sulfate monohydrate] | -0.08 |
| Oc1cc(Cl)ccc1Oc1ccc(Cl)cc1Cl [Triclosan] | -0.23 |
| CC[C@H]1CN2CC[C@]3(C(=O)Nc4ccccc43)[C@@H]2C[C@@H]1/C(=C\OC)C(=O)OC [Rhynchophylline] | 0.24 |
| CN[C@@H]1[C@@H](O)[C@@H](O[C@@H]2[C@@H](O)[C@H](O[C@H]3O[C@H]([C@@H](C)O)[C@@H](O)[C@H](O)[C@H]3N)[C@@H](N)C[C@H]2N)OC[C@]1(C)O [Geneticin (G418 Sulfate)] | 0.61 |
| O=c1[nH]c2ccccc2n1CCCN1CCC(n2c(=O)[nH]c3cc(Cl)ccc32)CC1 [Domperidone] | 0.48 |
| Nc1ccncc1 [4-Aminopyridine] | 0.6 |
| CC[N+](C)(CC)CCOC(=O)C(O)(c1ccccc1)c1ccccc1 [Methylbenactyzine Bromide] | -0.58 |
